Source: PubChem BioAssay AID2289 (National Center for Advancing Translational Sciences (NCATS), 2010)
In all, about 340,000 compounds went through this assay and about 3,300 (0.97%) were called active. Not shown: some 9% with an inconclusive outcome. Calls follow the shape of the dose curve; as a rule, active = well fitted inhibition curve with a large enough effect; inconclusive = small, poorly fitted or top-dose-only effect, or effect the other way; inactive = flat fitted curve, though single readings scatter. Some of the results follow.

assay: qHTS Assay for Modulators of miRNAs and/or Inhibitors of miR-21; conditions: HeLa miR-21-FLuc reporter, luciferase luminescence, 48 h; actives lower the signal; also: nearly all actives have a fitted effect of over 55% in size
Outline: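 Using DMEM plus 10% FBS, HeLa miR-21-FLuc cells are incubated with test compounds (final up to about 40uM) for 48 hours; firefly luciferase signal is then imaged following reagent-mediated lysis.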
Potency is read from the fitted curve at half-maximal effect.

Potency, active:
COc1ccc(-c2nc(C#N)c(NCCc3ccccc3)o2)cc1OC 2.93 µM
CCC(=O)Nc1cccc(OCc2cc(=O)n3cc(C)ccc3n2)c1 6.56 µM
O=C(Nc1ccc2c(c1)OCCO2)c1cnc2n(c1=O)CCS2 1.47 µM
Cc1csc2ncc(C(=O)Nc3ccc4c(c3)OCCO4)c(=O)n12 0.208 µM
COc1ccc(-c2noc(-c3ccoc3C)n2)cc1 2.07 µM
COc1cccc(-c2noc(-c3ccoc3C)n2)c1 6.56 µM
Cc1ccc(/C=N/Nc2ncnc3nc[nH]c23)cc1 0.826 µM
Cc1ccc(/C=N/Nc2nnc(Cl)c3ccccc23)cc1 0.414 µM
Cc1ccc(NC(=O)Nc2ncnc3nc[nH]c23)cc1 2.93 µM
CCc1ccc(/C=N/Nc2ncnc3nc[nH]c23)cc1 0.656 µM
Cc1cccc(/C=N/NC(=O)c2ccc(Br)cc2)c1 18.5 µM
O=C(NNC(=S)Nc1ccccc1)c1cccs1 2.07 µM
CCN(CC)c1ccc(NC(=S)NC(=O)c2cccs2)cc1 2.33 µM
COc1ccc(NC(=S)NNC(=O)c2cccs2)cc1 7.36 µM
CCOc1ccccc1Nc1ncnc2c1cnn2-c1ccc(C)cc1 5.21 µM
Cc1ccc(-n2ncc3c(Nc4cccc(C)c4C)ncnc32)cc1 2.07 µM
CCc1ccccc1Nc1ncnc2c1cnn2-c1ccc(Cl)cc1 6.56 µM
COc1ccccc1-c1nc(-c2ccc(C)nc2OC)no1 3.29 µM
CCOc1ccccc1-c1nc(-c2ccc(C)nc2OC)no1 3.69 µM
COc1nc(C)ccc1-c1noc(-c2cccs2)n1 1.85 µM
COc1nc(-c2ccccc2)ccc1-c1noc(C)n1 7.36 µM
CCOc1ccc(-c2nc(-c3ccccc3C)no2)cc1 0.826 µM
O=C(/C=C/c1c(F)cccc1Cl)Nc1ncccn1 3.29 µM
O=C(/C=C/c1c(F)cccc1Cl)Nc1nc2ccccc2[nH]1 5.21 µM
NC(=O)c1ccccc1NC(=O)/C=C/c1c(Cl)cccc1Cl 2.93 µM
S=C(Nc1ccc2[nH]ccc2c1)NC1CCCCC1 4.14 µM
Cc1cccn2cc(-c3c[nH]c4ccccc34)nc12 13.1 µM
O=C(c1cc(COc2ccc(F)cc2Cl)on1)N1CCCCCC1 4.14 µM
O=C(c1cc(COc2ccc(F)cc2Cl)on1)N1CCSCC1 6.56 µM
O=C(c1cc(COc2ccc(F)cc2F)on1)N1CCSCC1 5.85 µM
O=C(c1cc(COc2ccc(F)cc2F)on1)N1CCOCC1 14.7 µM
O=C(c1cc(COc2c(F)cccc2F)on1)N1CCCCCC1 7.36 µM
O=c1c(Cl)c(N2CCN(c3ccc(F)cc3)CC2)cnn1-c1nc2ccccc2s1 3.29 µM
Cc1ccc(C)c(N2CCN(c3cnn(-c4nc5ccccc5s4)c(=O)c3Cl)CC2)c1 0.927 µM
O=C(/C=C/c1ccccc1)NC1CC2CCC1C2 (stereo not drawn) 7.36 µM
Cc1cc(-c2ccc(N3CCOCC3)cc2)nc2ccccc12 3.29 µM
NC(=O)CC1C(=O)N(c2ccccc2)C(=S)N1NC(=O)c1ccc(Br)cc1 (stereo not drawn) 7.36 µM
COc1cccc(C(=O)NN2C(=S)N(c3ccccc3)C(=O)C2CC(N)=O)c1 (stereo not drawn) 6.56 µM
COc1ccc(-c2nnc(-c3ccc(Br)o3)o2)cc1OC 14.7 µM
COc1ccccc1-c1nnc(-c2ccc(N3CCOCC3)cc2)o1 7.36 µM
COc1ccc(-c2nnc(-c3ccccc3)o2)cc1OC 3.69 µM
CCOc1ccc(-c2nnc(-c3cccs3)o2)cc1OCC 6.56 µM
CN(C)c1ccc(-c2nnc(-c3cccs3)o2)cc1 0.117 µM
c1csc(-c2nc(-c3ccc(-c4ccon4)s3)no2)c1 0.329 µM
COc1ccc(CCN(C)C(=O)CCc2nnc(-c3ccccc3)o2)cc1OC 4.65 µM
COc1ccc(-c2noc(-c3cccs3)n2)cc1OC 0.826 µM
COc1ccc(-c2nnc(-c3cccs3)o2)cc1OC 2 µM
CCOc1ccc(-c2nnc(-c3ccco3)o2)cc1OCC 16.5 µM
COc1cc(SC)ccc1C(=O)Nc1ccc2ncccc2c1 0.369 µM
O=c1c2cc(-c3ccccc3)sc2nc2n1N=C(c1cccs1)CS2 0.414 µM
CC(=O)C(/C=N/c1cc(-c2ccc(C)cc2)nn1-c1ccccc1)=C(\C)O 1.47 µM
O=C(NN=C1CCCC1)c1cccs1 1.65 µM
Cn1ccc(NC(=O)Nc2ccc(Cl)cc2Cl)n1 3.69 µM
COc1cccc2[nH]c(=O)c(-c3ccccc3)cc12 1.65 µM
Cc1cc(Cl)c2oc(C(=O)NCCC3CCCCO3)c(C)c2c1 (stereo not drawn) 14.7 µM
O=c1oc2ccccc2cc1-c1ccc(O)cc1 4.65 µM
O=C(COc1ccc(Cl)cc1Cl)NC(=O)N1CCCCC1 6.56 µM
CCOc1ccc(-c2cc(NC(=O)Nc3ccccc3Cl)c(C(=O)OC)s2)cc1 5.85 µM
Cn1c(CCN2CCCCCC2)nc2cc(NC(=O)Nc3ccccc3)ccc21 7.36 µM
CCN(CC)c1nc(C)nc2c1cnn2CCc1ccccc1 5.85 µM
O=C(CNC(=O)c1ccco1)Nc1ccc(Br)cc1 11.7 µM
CCCOc1ccc(/C=N/Nc2ccc(C(=O)O)cc2)c(OCCC)c1 16.5 µM
Cc1ccc(Nc2nc(N)c([N+](=O)[O-])c(NCCO)n2)cc1C 13.1 µM
O=C(N/N=C/C(Cl)=C\c1ccccc1)c1cccs1 1.85 µM
Cc1ccn2c(Nc3ccc4c(c3)OCCO4)c(-c3ccc(Cl)s3)nc2c1 13.1 µM
CN(C)/C=N/c1nc2ccc3c(c2s1)CCCC3 2.33 µM
COc1cccc2cc(-c3nc(-c4ccccc4F)no3)c(=O)oc12 0.185 µM
CC1CCN(C(=O)CSc2nc3ccccc3[nH]2)CC1 2.93 µM
C/C(=N/NC(=O)c1ccoc1C)C12CC3CC(CC(C3)C1)C2 8.26 µM
COc1ccccc1CC(=O)NCc1csc(-c2cccs2)n1 6.56 µM
Cc1cc(OCc2cc(C(=O)N3CCCCCC3)no2)cc(C)c1Cl 5.85 µM
COc1ccccc1-c1cnn2c(NC3CCCC3)cc(C)nc12 5.85 µM
COc1cccc(NC(=O)c2c(-c3ccc(C)cc3)nnc3ccccc23)c1 4.65 µM
Cc1nc2c(-c3ccccc3)c(C)nn2c(N)c1-c1ccccc1 1.85 µM
Cc1cc2ncc(-c3ccccc3)nc2cc1C 0.656 µM
Cc1nn(-c2ccccc2)c(Cl)c1/C=N/NC(=O)c1ccccc1F 4.65 µM
COc1ccc(-c2cc(=Nc3c(C)n(C)n(-c4ccccc4)c3=O)c3ccccc3o2)cc1 4.14 µM
COc1ccc(CNC(=O)Nc2ccccc2)cc1 4.65 µM
COc1cc(/C(C)=N/NC(=O)CSc2nncn2C)ccc1OCc1ccccc1Cl 10.4 µM
CC(C)Nc1oc(-c2cccc3ccccc23)nc1C#N 13.1 µM
CCOC(=O)N/N=C/c1c(C)nn(-c2ccccc2Cl)c1Cl 7.36 µM
CCCOc1ccc(-c2nc(N3CCN(C)CC3)c3ccccc3n2)cc1 2.93 µM
Cc1cccn2c1nc(=S)n2C(=O)c1ccco1 1.04 µM
Cc1ccc2nc3sc(C(=O)NCc4ccco4)c(N)c3cc2c1 0.521 µM
O=C(CSc1nnc(C2CCCCC2)o1)Nc1ccccc1Cl 7.36 µM
O=C(CNC(=O)c1ccccc1F)c1ccc(Br)cc1 1.47 µM
COc1ccccc1N=c1oc2cc(O)ccc2cc1C(=O)NCC1CCCO1 (stereo not drawn) 9.27 µM
OC[C@H]1O[C@@H](n2cnc3c(Nc4ccccc4)ncnc32)[C@H](O)[C@@H]1O 3.69 µM
COc1cccc(N2CCN(C(=O)c3ccc4nc(N5CCC(C)CC5)sc4c3)CC2)c1 1.47 µM
NC(=O)c1sc2nc(-c3cccs3)ccc2c1N 13.1 µM
C/C(=N\NC(=O)c1ccccc1)c1ccc(N2CCCCC2)cc1 6.56 µM
Clc1ccccc1-c1nnc(-c2ccccc2Cl)o1 3.69 µM
CCC(=O)N1CCc2cc(CNS(=O)(=O)c3ccccc3F)ccc21 6.56 µM
Cc1cc(=O)[nH]c(N/N=C/c2cc(C)n(-c3ccccc3)c2C)n1 3.29 µM
CCS(=O)(=O)c1ccc2oc(Nc3ccccc3Br)nc2c1 2.07 µM
COC(=O)c1ccc(N2OC3(C)C=CC2CC3)cc1 (stereo not drawn) 13.1 µM
O=C(NC1CCCC1)c1cc(-c2ccc(Cl)cc2)on1 1.65 µM
O=C(/C=C\c1ccco1)c1ccc(NC(=O)c2ccco2)cc1 13.1 µM
COc1cccc(/C=N/NC(=O)NC2CCCCC2)c1O 4.14 µM
CN(c1ccccc1)c1ccc(/C=N/N2CCOCC2)cc1 1.47 µM
Cc1cccc(-n2nnc(-c3nc(-c4cccs4)no3)c2N)c1 0.329 µM
COc1ccc(C2=NN(S(C)(=O)=O)C(c3cccs3)C2)cc1 (stereo not drawn) 2.61 µM
Cc1ccsc1C(=O)NN=C1CCCCCC1 3.69 µM
CC(C)C(=O)OCC(=O)Nc1ccc(N=Nc2ccccc2)cc1 1.85 µM
CC(=O)c1sc(N/N=C\c2ccc(N(C)C)cc2)nc1C 0.927 µM
CC(=O)c1sc(N/N=C\c2ccc(Br)cc2)nc1C 5.21 µM
CC(=O)c1sc(NCc2ccc(C)cc2)nc1C 5.21 µM
Cc1cccc(NC(=O)c2ccc3c(c2)OCCO3)c1C 4.65 µM
